The results in this text go back to publication PMC7862700, “An all-to-all approach to the identification of sequence-specific readers for epigenetic DNA modifications on cytosine”.

What all share (assay): DAPPL (digital affinity profiling via proximity ligation, sequencing); 10 mM Tris-HCl pH 7.5, 50 mM NaCl, 1 mM DTT, 4% glycerol, room temperature, 30 min; GST-TFs on glutathione beads, 16-mer random dsDNA library, 0.1% formaldehyde crosslink after washing; high values mean tight binding
Holding throughout (conditions): protein: recombinant; tags: N-terminal GST; dsDNA, one strand shown

For one experiment, the target named is T1, FLI1 (Homo sapiens, UniProt Q01543 1-452).
T1 sequence: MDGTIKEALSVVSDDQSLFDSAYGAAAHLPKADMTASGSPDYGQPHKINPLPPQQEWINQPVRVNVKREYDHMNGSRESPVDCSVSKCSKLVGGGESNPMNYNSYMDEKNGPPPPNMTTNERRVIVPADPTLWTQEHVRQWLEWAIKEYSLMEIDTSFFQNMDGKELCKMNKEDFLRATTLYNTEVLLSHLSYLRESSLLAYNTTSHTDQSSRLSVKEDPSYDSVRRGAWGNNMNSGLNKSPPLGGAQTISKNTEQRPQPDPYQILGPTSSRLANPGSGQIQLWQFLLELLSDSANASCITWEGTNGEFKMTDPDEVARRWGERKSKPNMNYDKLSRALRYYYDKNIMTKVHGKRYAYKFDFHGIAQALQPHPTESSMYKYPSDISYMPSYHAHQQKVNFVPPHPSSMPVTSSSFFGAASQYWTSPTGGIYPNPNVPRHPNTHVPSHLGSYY
The procedure, abridged: (§1)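 A tag-only sample was pooled with DNA-barcoded human transcription factors that had been expressed in yeast as GST fusions and captured on glutathione beads. The pools were incubated for 30 min at room temperature with 200 nmole of a random double-stranded 16-mer DNA library in Tris/NaCl/DTT/glycerol buffer, then washed, crosslinked with 0.1% formaldehyde, proximity-ligated (BsaI/T4 ligase, 1 h, 37 °C), PCR-amplified and sequenced on an Illumina NextSeq500. Binding signal is each hexamer's read frequency for a factor divided by its frequency for the tag-only sample.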

In a further experiment the target is T2, ELK1 (Homo sapiens, UniProt P19419 1-428).
T2 sequence: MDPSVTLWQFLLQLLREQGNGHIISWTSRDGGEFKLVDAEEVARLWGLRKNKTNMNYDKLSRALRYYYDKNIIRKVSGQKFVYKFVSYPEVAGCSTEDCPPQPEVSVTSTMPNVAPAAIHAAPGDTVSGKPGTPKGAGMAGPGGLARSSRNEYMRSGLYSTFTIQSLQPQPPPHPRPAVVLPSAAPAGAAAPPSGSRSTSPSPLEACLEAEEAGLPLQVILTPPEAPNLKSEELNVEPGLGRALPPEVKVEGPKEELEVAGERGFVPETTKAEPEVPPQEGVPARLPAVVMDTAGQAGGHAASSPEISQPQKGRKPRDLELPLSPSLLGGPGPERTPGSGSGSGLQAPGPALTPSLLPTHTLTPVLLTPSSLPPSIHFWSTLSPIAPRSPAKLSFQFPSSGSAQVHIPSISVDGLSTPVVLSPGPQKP
The procedure, abridged:
as §1

The target in a further experiment is T3, ERG (Homo sapiens, UniProt P11308 1-479).
T3 sequence: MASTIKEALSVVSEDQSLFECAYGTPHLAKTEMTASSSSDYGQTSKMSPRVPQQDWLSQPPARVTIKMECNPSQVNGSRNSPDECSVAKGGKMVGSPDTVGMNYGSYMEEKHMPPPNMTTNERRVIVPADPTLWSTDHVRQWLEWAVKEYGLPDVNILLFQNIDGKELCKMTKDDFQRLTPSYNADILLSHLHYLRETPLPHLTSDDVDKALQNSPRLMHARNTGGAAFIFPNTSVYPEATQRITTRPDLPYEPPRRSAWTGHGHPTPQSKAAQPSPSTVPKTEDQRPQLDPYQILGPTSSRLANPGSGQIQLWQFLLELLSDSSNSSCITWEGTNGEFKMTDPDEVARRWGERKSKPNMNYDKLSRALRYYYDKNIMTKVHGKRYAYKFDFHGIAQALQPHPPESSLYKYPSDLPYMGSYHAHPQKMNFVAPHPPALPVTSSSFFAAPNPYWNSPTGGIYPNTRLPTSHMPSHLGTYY
The procedure, abridged: as §1

In another experiment the target is ELF1 (Homo sapiens, UniProt P32519 1-619). In outline:
as §1

For the next experiment, the target named is SPI1 (Homo sapiens, UniProt P17947 1-270). In outline:
as §1

The target in another experiment is SPIB (Homo sapiens, UniProt Q01892 1-262). The procedure, abridged: as §1
Chain of SPIB (Q01892 whole entry): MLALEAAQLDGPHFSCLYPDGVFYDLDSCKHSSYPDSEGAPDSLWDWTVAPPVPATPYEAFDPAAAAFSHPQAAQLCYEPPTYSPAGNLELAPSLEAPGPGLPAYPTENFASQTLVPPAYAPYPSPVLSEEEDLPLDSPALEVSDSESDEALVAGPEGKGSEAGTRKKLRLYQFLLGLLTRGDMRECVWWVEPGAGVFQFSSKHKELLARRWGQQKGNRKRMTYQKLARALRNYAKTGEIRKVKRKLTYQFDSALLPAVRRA
The target of another experiment is ETV5 (Homo sapiens, UniProt P41161 1-510). The procedure, abridged:
as §1

Another experiment deals with T4, SPIC (Homo sapiens, UniProt Q8N5J4 1-248).
T4 sequence: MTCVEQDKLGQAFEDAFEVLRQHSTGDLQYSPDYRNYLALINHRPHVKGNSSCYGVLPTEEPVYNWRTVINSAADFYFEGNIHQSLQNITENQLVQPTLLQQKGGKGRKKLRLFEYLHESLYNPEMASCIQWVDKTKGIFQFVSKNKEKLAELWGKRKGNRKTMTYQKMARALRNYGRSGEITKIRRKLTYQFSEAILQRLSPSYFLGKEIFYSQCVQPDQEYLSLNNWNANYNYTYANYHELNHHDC
The procedure, abridged: as §1

A further experiment has as its target T5, ERF (Homo sapiens, UniProt P50548 1-548).
T5 sequence: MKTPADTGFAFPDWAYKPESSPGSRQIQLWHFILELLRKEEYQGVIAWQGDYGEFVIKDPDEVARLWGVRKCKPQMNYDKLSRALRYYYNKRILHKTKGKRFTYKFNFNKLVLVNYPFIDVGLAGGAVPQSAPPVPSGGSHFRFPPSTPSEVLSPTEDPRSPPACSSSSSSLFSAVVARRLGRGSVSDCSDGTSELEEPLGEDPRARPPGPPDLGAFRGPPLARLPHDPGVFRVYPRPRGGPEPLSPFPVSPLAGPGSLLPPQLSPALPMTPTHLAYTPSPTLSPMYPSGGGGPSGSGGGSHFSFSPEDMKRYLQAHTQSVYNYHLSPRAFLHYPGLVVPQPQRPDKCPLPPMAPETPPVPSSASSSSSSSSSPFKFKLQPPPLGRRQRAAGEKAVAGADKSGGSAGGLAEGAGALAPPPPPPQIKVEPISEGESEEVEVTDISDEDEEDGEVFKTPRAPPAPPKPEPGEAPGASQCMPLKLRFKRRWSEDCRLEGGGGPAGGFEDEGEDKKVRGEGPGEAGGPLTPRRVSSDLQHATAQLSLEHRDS
The procedure, abridged:
as §1

The next experiment deals with T6, ETV3L (Homo sapiens, UniProt Q6ZN32 1-361).
T6 sequence: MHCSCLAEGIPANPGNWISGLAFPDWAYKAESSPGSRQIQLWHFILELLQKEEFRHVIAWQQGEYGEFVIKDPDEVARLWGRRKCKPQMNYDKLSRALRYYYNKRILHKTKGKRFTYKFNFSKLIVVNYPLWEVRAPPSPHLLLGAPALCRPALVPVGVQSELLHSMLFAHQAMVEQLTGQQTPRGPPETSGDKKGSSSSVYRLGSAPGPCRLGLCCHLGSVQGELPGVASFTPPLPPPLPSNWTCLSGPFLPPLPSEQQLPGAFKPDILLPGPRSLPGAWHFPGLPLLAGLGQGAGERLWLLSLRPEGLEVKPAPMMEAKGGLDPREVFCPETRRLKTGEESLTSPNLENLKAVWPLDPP
In outline:
as §1

A further experiment has as its target T7, ETS2 (Homo sapiens, UniProt P15036 1-469).
T7 sequence: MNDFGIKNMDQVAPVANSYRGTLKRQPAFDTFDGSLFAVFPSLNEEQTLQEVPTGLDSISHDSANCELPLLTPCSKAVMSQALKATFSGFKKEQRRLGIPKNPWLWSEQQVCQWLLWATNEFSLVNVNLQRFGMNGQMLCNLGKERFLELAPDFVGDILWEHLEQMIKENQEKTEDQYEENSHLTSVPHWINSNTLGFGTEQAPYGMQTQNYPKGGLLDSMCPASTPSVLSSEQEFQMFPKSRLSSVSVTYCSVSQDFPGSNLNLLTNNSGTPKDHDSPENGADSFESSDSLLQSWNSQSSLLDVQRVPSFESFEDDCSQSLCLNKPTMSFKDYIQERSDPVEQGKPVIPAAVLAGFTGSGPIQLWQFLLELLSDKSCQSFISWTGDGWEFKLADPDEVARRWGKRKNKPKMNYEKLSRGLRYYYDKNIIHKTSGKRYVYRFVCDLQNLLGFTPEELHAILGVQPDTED
The procedure, abridged:
as §1

A further experiment concerns the target T8, ELF5 (Homo sapiens, UniProt Q9UKW6-2 1-255).
T8 sequence: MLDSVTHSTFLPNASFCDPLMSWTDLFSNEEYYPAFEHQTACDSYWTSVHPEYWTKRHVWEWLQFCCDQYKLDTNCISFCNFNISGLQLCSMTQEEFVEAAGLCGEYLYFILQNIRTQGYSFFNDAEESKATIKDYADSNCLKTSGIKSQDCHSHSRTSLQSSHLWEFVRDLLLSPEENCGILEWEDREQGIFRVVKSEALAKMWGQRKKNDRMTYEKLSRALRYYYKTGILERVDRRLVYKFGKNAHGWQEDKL
In outline: as §1

Another experiment deals with T9, ETV3 (Homo sapiens, UniProt P41162-2 1-143).
T9 sequence: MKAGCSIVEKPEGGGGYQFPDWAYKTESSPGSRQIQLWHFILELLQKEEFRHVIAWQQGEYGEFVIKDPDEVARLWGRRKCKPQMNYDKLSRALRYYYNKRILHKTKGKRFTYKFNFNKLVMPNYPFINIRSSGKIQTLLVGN
The procedure, abridged: as §1

A further experiment deals with T10, GABPA (Homo sapiens, UniProt Q06546 1-454).
T10 sequence: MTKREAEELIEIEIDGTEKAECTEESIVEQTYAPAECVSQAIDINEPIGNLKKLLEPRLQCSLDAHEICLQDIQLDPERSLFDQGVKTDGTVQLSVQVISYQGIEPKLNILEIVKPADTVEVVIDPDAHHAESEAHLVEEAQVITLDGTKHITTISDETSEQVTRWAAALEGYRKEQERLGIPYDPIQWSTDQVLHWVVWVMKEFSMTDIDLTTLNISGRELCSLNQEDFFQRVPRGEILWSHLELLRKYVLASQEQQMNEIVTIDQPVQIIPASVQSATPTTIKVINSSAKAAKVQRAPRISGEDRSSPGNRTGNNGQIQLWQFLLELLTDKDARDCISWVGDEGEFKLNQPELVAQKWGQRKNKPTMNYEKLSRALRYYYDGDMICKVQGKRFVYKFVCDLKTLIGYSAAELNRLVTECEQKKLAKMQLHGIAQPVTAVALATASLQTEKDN
In outline:
as §1

For a further experiment, the target named is T11, EHF (Homo sapiens, UniProt Q9NZC4 1-300).
T11 sequence: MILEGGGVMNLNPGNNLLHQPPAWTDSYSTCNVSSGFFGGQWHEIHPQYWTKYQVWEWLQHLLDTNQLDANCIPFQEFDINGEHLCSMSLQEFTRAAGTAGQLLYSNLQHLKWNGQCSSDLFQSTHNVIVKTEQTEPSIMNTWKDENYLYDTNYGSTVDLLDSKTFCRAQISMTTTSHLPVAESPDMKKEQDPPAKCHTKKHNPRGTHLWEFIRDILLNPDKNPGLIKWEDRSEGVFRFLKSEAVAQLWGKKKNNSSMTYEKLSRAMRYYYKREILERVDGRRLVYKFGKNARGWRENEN
The procedure, abridged:
as §1

Chain of ETV5 (P41161 whole entry): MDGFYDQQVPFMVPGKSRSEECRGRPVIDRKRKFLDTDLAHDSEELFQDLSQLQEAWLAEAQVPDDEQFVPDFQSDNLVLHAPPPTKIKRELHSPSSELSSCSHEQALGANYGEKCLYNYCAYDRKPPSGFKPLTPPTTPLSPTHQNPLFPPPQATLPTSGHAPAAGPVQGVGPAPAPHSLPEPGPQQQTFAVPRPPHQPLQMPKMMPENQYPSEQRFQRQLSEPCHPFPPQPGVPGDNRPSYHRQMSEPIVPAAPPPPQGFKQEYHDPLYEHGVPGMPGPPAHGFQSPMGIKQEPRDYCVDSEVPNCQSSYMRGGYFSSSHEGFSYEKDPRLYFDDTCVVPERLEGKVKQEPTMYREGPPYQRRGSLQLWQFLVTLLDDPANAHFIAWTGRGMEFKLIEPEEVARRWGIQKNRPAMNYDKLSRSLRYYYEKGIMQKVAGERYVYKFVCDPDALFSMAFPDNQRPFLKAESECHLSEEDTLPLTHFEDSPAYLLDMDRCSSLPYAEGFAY
Chain of ELF1 (P32519 whole entry): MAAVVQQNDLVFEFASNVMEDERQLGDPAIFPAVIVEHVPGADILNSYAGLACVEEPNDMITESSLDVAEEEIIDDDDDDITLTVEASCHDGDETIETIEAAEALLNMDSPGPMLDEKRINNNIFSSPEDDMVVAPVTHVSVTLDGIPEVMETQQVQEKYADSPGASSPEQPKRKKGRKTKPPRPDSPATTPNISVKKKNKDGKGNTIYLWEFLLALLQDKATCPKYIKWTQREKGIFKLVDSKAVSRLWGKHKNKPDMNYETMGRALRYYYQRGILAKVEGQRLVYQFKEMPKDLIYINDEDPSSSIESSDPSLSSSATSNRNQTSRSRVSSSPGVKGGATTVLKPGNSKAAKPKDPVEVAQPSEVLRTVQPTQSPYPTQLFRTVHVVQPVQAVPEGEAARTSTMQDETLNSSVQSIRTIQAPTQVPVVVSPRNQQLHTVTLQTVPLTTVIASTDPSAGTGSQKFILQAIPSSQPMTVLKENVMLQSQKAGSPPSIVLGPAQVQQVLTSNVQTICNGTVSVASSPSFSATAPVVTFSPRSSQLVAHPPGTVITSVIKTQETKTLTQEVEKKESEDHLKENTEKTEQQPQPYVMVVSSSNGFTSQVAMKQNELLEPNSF

In the case of GTTGCG, the binding signal with FLI1 is 1 fold enrichment (6-mer frequency, TF over GST control); in the experiment with ELK1 it was 1.04 fold enrichment (6-mer frequency, TF over GST control); with ERG, 1.09 fold enrichment (6-mer frequency, TF over GST control); with ELF1, 1.02 fold enrichment (6-mer frequency, TF over GST control); with SPI1 it was 1.02 fold enrichment (6-mer frequency, TF over GST control); in the experiment with SPIB it was 1.15 fold enrichment (6-mer frequency, TF over GST control). For the same sequence, the binding signal with ETV5 was 1.07 fold enrichment (6-mer frequency, TF over GST control); in the experiment with SPIC, 1.23 fold enrichment (6-mer frequency, TF over GST control); in the experiment with ERF, 1.14 fold enrichment (6-mer frequency, TF over GST control); in the experiment with ETV3L it was 1.06 fold enrichment (6-mer frequency, TF over GST control); with ETS2, 1.07 fold enrichment (6-mer frequency, TF over GST control); with ELF5, 1.02 fold enrichment (6-mer frequency, TF over GST control). In addition, the binding signal in the experiment with ETV3 is 1.07 fold enrichment (6-mer frequency, TF over GST control).

Consider ATAGCG, for which the binding signal was 1.08 fold enrichment (6-mer frequency, TF over GST control) with FLI1; 1.03 fold enrichment (6-mer frequency, TF over GST control) with ELK1; 1.01 fold enrichment (6-mer frequency, TF over GST control) with GABPA; 1.05 fold enrichment (6-mer frequency, TF over GST control) with EHF; 1.07 fold enrichment (6-mer frequency, TF over GST control) with SPI1; 1.04 fold enrichment (6-mer frequency, TF over GST control) in the experiment with ETV5. Also, the binding signal in the experiment with SPIC was 1.03 fold enrichment (6-mer frequency, TF over GST control); with ERF, 1.1 fold enrichment (6-mer frequency, TF over GST control); with ETS2 it was 1 fold enrichment (6-mer frequency, TF over GST control).
